Data reported in ChEMBL document CHEMBL3988442, “University of Dundee, Small-Polar-MMV Screening Library” (2021).
For some assays here: Measured potencies and affinities stand elsewhere.

Tests used:
Set-up in all cases: scale not given: direction of the effect not stated beside the values
[1] = molecular target: Protein translocase subunit SecA (Escherichia coli (strain K12)) (UniProt P10408); experiment: Assay to Identify E. coli SecA ATPase Inhibitors; type: functional; settings: 30 µM
[2] = molecular target: T1, Ubiquitin-activating enzyme e1, putative (Leishmania donovani (strain BPK282A1)) (UniProt E9BSI1); experiment: Leishmania donovani Ubiquitin Activating Enzyme (LdE1); type: functional; settings: 30 µM
T1 sequence (whole entry): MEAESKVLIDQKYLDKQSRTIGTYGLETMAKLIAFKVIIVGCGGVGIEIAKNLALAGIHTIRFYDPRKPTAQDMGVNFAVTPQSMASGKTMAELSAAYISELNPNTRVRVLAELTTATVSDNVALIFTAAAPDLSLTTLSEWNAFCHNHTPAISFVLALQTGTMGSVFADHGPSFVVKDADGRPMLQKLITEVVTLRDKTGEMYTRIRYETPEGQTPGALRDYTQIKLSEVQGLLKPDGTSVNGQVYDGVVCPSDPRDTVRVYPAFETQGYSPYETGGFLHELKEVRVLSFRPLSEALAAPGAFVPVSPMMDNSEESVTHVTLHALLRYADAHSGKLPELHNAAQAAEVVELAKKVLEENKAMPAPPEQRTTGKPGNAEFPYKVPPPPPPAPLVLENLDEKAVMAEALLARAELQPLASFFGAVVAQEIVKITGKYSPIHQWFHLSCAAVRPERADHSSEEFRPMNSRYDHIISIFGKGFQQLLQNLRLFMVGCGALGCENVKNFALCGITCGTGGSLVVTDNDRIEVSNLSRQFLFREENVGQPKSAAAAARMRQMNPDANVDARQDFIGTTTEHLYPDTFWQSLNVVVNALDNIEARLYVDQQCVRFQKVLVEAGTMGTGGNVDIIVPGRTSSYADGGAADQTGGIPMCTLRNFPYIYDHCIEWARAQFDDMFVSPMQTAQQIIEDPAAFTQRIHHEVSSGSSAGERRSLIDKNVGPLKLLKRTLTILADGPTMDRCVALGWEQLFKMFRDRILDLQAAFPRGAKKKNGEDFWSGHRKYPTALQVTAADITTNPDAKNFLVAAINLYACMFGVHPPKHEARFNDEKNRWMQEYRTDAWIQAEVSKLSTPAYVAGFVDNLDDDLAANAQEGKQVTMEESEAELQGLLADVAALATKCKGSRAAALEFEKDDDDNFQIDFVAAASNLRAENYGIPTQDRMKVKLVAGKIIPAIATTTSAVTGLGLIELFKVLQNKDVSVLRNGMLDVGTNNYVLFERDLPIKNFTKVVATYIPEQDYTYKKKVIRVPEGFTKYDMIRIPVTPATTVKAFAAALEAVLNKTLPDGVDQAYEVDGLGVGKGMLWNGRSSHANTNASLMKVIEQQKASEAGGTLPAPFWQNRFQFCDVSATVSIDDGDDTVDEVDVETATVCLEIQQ

[3] = molecular target: AMP-activated protein kinase, AMPK (Homo sapiens) (UniProt P54646+O43741+P54619+Q9UGJ0+Q9Y478+Q13131+Q9UGI9); experiment: AMP-dependent Kinase enzyme assay. An in vitro enzyme assay that detects ADP turnover that is directly proportional to AMPK activity. This uses naive AMPK that is activated during the assay with MK-8722; type: functional; settings: 30 µM
[4] = molecular target: Sialic acid-binding Ig-like lectin 9 (Homo sapiens) (UniProt Q9Y336); experiment: Hs-Siglec9 ALPHAscreen SOP 20170721; settings: 10 µM
Trypanosoma cruzi = experiment: Trypanosoma cruzi phosphomannomutase and mannose-1-phosphate guanylyltransferase assay; type: functional; settings: 10 µM
[5] = molecular target: T2, Arginase-2, mitochondrial (Homo sapiens) (UniProt P78540); experiment: in vitro enzyme assay to detect the production of urea directly proportional to the activity of Arginase II; type: functional; settings: 33.3 µM; also: in the data most compounds retested in dose-response had high values
T2 sequence (whole entry): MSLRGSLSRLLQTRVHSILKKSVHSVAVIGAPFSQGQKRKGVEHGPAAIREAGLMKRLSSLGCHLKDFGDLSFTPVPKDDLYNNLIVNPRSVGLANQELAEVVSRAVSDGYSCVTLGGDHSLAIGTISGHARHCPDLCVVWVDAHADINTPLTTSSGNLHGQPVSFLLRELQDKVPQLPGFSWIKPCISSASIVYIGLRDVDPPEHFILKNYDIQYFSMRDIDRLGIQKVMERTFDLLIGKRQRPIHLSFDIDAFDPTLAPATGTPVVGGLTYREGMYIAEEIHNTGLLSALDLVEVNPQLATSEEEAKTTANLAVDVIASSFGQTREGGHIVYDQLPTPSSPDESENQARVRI

[6] = molecular target: T3, Proteasome subunit beta (Trypanosoma cruzi) (UniProt O96673); experiment: Trypanosoma cruzi proteasome chymotrypsin-like activity (TcProtChymo) assay.; also: in the data most compounds retested in dose-response had high values; type: functional; settings: 9.37 µM
T3 sequence (whole entry): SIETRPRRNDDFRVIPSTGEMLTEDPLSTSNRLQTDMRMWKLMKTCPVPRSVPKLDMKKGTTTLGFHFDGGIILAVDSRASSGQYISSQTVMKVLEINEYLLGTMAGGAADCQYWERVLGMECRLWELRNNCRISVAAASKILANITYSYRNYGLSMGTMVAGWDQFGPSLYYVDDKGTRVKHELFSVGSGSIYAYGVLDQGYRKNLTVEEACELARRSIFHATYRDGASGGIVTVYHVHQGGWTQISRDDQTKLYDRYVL

Homo sapiens = organism: Homo sapiens; experiment: To identify inhibition of the IFN signalling (Jak-Stat) pathway via expression of an eGFP reporter gene under the control of an IFN-stimulated response element (ISRE) containing MxA promoter.; type: functional; settings: 30 µM
[7] = molecular target: T4, Tyrosyl-tRNA synthetase, putative (Trypanosoma cruzi (strain CL Brener)) (UniProt Q4DSP6); experiment: Trypanosoma cruzi tyrosyl tRNA synthetase (TcYRS) _High Tyrosine SOP; type: functional; settings: 30 µM; also: in the data most compounds retested in dose-response had high values
T4 sequence (whole entry): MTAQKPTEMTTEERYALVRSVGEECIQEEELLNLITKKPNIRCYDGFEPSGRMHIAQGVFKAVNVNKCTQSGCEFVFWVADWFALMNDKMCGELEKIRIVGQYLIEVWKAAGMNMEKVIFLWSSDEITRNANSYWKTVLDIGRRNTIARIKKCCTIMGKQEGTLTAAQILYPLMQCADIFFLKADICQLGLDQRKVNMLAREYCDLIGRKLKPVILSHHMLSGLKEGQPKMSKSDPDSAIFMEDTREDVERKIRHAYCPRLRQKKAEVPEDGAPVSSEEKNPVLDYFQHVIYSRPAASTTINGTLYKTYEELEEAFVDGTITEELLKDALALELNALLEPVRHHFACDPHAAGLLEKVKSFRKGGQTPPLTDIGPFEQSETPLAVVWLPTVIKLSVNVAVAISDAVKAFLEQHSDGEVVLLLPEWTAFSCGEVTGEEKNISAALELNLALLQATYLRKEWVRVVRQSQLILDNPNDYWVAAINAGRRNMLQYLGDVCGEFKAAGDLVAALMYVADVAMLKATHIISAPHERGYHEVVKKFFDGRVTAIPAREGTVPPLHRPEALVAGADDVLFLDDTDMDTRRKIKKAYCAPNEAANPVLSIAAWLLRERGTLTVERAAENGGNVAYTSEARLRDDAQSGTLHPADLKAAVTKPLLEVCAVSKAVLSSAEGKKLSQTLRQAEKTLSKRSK

[8] = molecular target: T4, Tyrosyl-tRNA synthetase, putative (Trypanosoma cruzi (strain CL Brener)); experiment: Trypanosoma cruzi tyrosyl tRNA synthetase (TcYRS) SOP; type: functional; settings: 30 µM
[9] = molecular target: Chromo domain-containing protein 1 (Saccharomyces cerevisiae (strain ATCC 204508 / S288c) (Baker's yeast)) (UniProt P32657); experiment: ScCHD-1 Enzyme Inhibition Assay; type: functional; settings: 30 µM; also: in the data most compounds retested in dose-response had high values
Sequence of Chromo domain-containing protein 1 (Saccharomyces cerevisiae (strain ATCC 204508 / S288c) (Baker's yeast)) (P32657 whole entry, the tested form may be a part): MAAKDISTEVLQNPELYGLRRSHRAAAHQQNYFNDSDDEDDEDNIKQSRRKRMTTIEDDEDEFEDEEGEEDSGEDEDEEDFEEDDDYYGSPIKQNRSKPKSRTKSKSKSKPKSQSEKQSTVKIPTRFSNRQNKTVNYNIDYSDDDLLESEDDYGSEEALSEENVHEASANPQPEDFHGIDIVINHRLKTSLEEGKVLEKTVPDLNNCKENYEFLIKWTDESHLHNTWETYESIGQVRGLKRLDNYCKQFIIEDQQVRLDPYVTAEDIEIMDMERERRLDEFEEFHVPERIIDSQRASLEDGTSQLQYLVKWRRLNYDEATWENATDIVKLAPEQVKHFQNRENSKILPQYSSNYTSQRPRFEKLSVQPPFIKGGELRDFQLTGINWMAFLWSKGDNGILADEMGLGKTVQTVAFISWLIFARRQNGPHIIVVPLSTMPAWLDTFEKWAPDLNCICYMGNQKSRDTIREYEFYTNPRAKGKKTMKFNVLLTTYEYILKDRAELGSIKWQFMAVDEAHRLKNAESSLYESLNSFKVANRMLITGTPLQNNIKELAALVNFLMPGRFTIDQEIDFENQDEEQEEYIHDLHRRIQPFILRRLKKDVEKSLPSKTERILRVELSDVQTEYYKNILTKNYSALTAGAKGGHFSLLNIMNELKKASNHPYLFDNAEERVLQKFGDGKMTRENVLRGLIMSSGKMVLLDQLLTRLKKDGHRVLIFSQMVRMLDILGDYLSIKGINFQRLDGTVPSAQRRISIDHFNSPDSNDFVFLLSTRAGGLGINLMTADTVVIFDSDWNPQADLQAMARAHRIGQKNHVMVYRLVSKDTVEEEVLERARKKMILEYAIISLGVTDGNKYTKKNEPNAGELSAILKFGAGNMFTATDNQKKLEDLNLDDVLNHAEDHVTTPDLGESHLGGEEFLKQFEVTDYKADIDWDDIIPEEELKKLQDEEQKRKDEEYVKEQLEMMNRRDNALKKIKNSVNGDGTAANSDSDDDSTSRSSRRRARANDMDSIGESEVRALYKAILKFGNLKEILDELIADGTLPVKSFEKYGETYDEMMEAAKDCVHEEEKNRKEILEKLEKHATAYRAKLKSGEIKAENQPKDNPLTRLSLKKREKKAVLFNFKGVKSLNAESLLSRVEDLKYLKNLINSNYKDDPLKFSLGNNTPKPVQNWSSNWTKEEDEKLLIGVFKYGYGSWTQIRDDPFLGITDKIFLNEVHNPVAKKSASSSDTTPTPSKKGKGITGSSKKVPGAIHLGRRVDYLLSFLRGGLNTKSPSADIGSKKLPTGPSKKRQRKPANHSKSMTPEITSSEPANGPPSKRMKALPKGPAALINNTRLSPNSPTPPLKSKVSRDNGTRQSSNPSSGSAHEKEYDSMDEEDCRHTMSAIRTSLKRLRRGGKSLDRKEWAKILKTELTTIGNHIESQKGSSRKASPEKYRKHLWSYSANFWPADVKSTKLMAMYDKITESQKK

Sequence of Sialic acid-binding Ig-like lectin 9 (Homo sapiens) (Q9Y336 whole entry): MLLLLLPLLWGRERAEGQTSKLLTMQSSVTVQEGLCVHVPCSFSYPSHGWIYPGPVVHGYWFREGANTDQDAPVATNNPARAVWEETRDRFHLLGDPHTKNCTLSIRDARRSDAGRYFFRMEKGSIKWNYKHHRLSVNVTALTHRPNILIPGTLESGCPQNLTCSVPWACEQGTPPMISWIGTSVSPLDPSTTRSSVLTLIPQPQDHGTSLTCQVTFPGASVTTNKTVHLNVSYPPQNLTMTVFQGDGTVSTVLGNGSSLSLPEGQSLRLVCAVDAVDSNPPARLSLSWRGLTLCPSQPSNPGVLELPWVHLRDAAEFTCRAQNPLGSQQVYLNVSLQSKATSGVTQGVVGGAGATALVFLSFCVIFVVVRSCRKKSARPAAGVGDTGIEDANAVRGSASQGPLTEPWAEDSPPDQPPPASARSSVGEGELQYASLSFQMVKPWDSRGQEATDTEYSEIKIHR
Sequence of Protein translocase subunit SecA (Escherichia coli (strain K12)) (P10408 whole entry): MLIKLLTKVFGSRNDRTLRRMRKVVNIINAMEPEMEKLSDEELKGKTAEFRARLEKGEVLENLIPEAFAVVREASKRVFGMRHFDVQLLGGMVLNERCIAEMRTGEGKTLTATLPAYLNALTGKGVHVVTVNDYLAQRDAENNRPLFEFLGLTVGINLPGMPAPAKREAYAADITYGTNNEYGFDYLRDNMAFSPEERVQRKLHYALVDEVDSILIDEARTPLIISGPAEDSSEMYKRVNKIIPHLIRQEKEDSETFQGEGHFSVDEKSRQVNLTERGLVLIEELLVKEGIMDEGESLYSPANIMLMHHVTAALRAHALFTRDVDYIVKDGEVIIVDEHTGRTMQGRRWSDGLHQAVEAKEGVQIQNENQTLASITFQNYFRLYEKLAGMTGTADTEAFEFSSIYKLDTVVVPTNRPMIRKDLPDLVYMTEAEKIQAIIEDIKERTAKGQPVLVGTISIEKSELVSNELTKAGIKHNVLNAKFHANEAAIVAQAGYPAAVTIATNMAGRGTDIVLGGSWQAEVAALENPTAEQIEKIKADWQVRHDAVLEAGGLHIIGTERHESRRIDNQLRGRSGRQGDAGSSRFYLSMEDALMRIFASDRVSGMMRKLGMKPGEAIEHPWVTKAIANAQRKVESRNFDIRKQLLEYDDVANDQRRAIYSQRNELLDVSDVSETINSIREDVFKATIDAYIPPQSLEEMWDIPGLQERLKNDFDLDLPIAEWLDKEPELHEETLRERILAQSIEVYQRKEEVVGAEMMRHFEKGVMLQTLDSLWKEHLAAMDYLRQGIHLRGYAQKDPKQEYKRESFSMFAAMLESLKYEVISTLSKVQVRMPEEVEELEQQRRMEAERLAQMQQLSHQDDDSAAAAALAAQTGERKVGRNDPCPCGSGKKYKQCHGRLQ

| SMILES | Percent Effect [1] [%] | Percent Effect [2] [%] | Percent Effect [3] [%] | Percent Effect [4] [%] | Percent Effect (Trypanosoma cruzi) [%] | Percent Effect [5] [%] | Percent Effect [6] [%] | Percent Effect (Homo sapiens) [%] | Percent Effect [7] [%] | Percent Effect [8] [%] | Percent Effect [9] [%] |
| --- | --- | --- | --- | --- | --- | --- | --- | --- | --- | --- | --- |
| CSCC(=O)N1C[C@H]2CC[C@@H]1CN(Cc1ccccc1)C2 | -2.57 | 8.22 | 14.1 | -0.0854 | 0 | 0.455 | 10.8 | 15.3 | 11.8 | 12.5 | -6.22 |
| O=C(CCCc1nnc(-c2ccccc2)o1)N1CCN(CCO)CC1 | 0.944 | 5.06 | -13.1 | 8.28 | -2.36 | 5.7 | 12.2 | 0.191 | 2.46 | 8.86 | -6.47 |
| Cc1nn(C)c(C)c1C1CCCN1Cc1nc(C2CC2)no1 (configuration not stated) | -2.91 | 16.2 | 0.977 | -3.54 | 6.22 | -0.924 | 15.6 | 16.5 | 5.94 | 18.3 | -7.69 |
| Cc1nc2ccccn2c1CN(Cc1cccnc1)CC1CCCO1 (configuration not stated) | -1.83 | -2.74 | 2.15 | 0.744 | -6.27 | 0.455 | 7.63 | 13.7 | -2.15 | -2.5 | -1.23 |
| Cc1cc(CN2Cc3ccccc3CC2c2nnc(C)o2)on1 (configuration not stated) | -3.58 | 2.6 | 6.16 | 3.48 | 2.25 | 4.84 | 0.728 | -4.28 | 6.67 | 9.41 | -13.4 |
| Cn1cc(CN2CCCn3cnc(CN4CCCC4=O)c3C2)cn1 | -2.78 | -2.67 | 4.3 | 32.8 | -1.74 | -23.5 | 3.76 | -13.1 | 1.04 | 2.5 | -4.19 |
| CC[C@H](C)[C@H](NC(=O)Cc1csc(-c2cccc(Cl)c2)n1)C(=O)O | -3.85 | 9.33 | 11.6 | 11.9 | 0.982 | -4.75 | 12.6 | -8.02 | 4.23 | 7.69 | -5.96 |
| O=C(c1cc(F)ccc1F)C1CCN(C(=O)c2ccc(=O)[nH]n2)CC1 | -2.7 | 13 | 0.316 | 0.809 | -3.43 | 2.32 | 7.52 | 15.8 | 3.81 | 18.8 | -6.34 |
| Cc1oc(-c2ccsc2)nc1CC(=O)NCCS(C)(=O)=O | -3.85 | 5.2 | 2.35 | 5.36 | -2.26 | -4.14 | 9.48 | 3.37 | -1.07 | 6.17 | -2.55 |
| O=C(NCCNS(=O)(=O)c1ccc2c(c1)CCCC2)c1ccoc1 | -4.38 | 13.3 | -3.34 | 15.1 | 3.41 | 10.9 | 5.41 | 29.3 | 6.01 | 13.6 | 0.0598 |
| Cc1nnc2n1CCN(Cc1csc(-c3ccc(F)cc3)n1)C2 | -4.19 | 5.41 | -2.56 | 4.19 | 8.26 | -4.62 | 5.75 | 4.35 | 3.96 | 15.8 | -6.22 |
| Cc1cc2c(=O)n3c(nc2s1)CCN(Cc1cnn(C)c1C)CC3 | -4.39 | 9.46 | 12.6 | -0.402 | -4.74 | 2.09 | 8.58 | 7.67 | 5.38 | 9.09 | -8.69 |
| Cc1cnn(CC2CCCN2C(=O)Cc2n[nH]c3ccccc23)c1 (configuration not stated) | -5.48 | 10.1 | 14 | 7.2 | 2.17 | 7.61 | -0.0819 | 10.1 | 8.37 | 11.4 | -3.88 |
| O=C1N(Cc2ccc(F)c(F)c2)CCCC12CCN(C1CCSCC1)C2 (configuration not stated) | -4.12 | -8 | -4.64 | 30.2 | 9.25 | 23.4 | 9.77 | 3.27 | 15.8 | 25.9 | 0.965 |
| O=C(NCc1ccco1)[C@H]1C[C@@H]2CCN(c3ccncn3)C[C@@H]2O1 | -3.35 | 10.7 | 1.73 | 2.91 | 6.56 | -56.5 | 16.9 | -18.7 | 6.25 | 17.5 | -5.87 |
| CCS(=O)(=O)N1CCC2(CC1)CC(Oc1ccccn1)CO2 (configuration not stated) | -0.483 | 10.4 | 4.49 | -1.15 | -5.23 | 7.1 | 11 | 17.8 | 2.12 | 3.85 | -7.08 |
| Cc1cc(C)n(C2CCCN(C(=O)c3ccc(F)cc3F)C2)n1 (configuration not stated) | -11.1 | -5.41 | -1.04 | 0.0778 | -3.91 | -3.75 | 7.02 | -1.41 | 5.94 | 6.1 | 2.92 |
| Cc1ccc(CN2CCc3ncnc(C4CC4)c3CC2)s1 | 1.05 | 5.33 | 5.76 | -4.5 | -5.41 | -54.3 | 6.15 | 43.3 | 8.33 | 12.5 | -7.16 |
| Cc1nnc(N2CCC(CNC(=O)OC(C)(C)C)CC2)c(C#N)c1C | -4.74 | 7.79 | -1.74 | -8.54 | 1.47 | -0.21 | 7.2 | 26.6 | 2.86 | 11.8 | -16.5 |
| CCn1cc(NC(=O)C2CCN(CCOC(C)C)CC2)cn1 | -6.99 | 7.89 | -2.47 | -0.756 | -6.07 | -3.6 | 3.98 | 6.54 | 2.46 | 3.7 | 0.215 |
| COc1ccc(Cc2cccc(C3CCN(C)CC3)n2)cc1 | -2.99 | -55.4 | 8.96 | 9.53 | -0.395 | -1.62 | 6.55 | 2.93 | 5.38 | 1.3 | 1.29 |
| CCN(Cc1ccc2c(c1)OCCO2)C(=O)NC(C)Cn1ccnc1 (configuration not stated) | -0.244 | 23.4 | -1.99 | -9.3 | -9.74 | 3.56 | 10.8 | 19.8 | 3.88 | 9.76 | -7.71 |
